For 89 compounds, activation results are on record in PubChem BioAssay AID504660 (National Center for Advancing Translational Sciences (NCATS), 2011).

The structures appear in SMILES notation. Out of some 360,000 compounds screened, about 3,700 (1%) were called active. Rule as the data show it: active = activation above about 30%; inactive = the rest. The full list was thinned out, with actives kept by preference.

The target of the assay is D(1A) dopamine receptor (Homo sapiens) (UniProt P21728). In words: Allosteric Agonists of the Human D1 Dopamine Receptor: qHTS. Also: 0% is about no effect. The settings on record: HEK293 T-REx D1 cells, calcium flux, agonist mode; at 2 µM; hits give high values. Put shortly: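 Tetracycline-induced HEK293 TREx D1 cells, force-coupled to calcium signalling, were dye-loaded with a no-wash calcium kit. Compound was pin-added after a 10 s baseline. Fluorescence was read kinetically at 1 cycle/s for 180 s, with calcium rises flagged as agonism.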
Sequence of D(1A) dopamine receptor (Homo sapiens) (P21728 whole entry, looked up): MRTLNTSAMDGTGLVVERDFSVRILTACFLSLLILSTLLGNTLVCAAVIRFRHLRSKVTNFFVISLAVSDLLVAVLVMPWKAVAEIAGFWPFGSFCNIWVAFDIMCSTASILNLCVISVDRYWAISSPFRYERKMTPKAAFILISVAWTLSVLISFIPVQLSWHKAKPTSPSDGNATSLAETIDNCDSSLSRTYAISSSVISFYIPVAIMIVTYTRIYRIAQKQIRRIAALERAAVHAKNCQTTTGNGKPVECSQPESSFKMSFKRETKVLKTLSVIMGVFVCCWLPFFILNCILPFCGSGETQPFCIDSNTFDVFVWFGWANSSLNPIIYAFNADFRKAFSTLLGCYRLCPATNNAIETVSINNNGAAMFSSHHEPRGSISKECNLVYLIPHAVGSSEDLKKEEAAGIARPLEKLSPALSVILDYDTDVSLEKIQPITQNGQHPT
(In qHTS, concentration-response curves come from the screen itself.)
As to `CC(C)c1ccc(NS(=O)(=O)c2ccc3[nH]cc(C(=O)NC4CCCC4)c(=O)c3c2)cc1`, the activation is 5.71% (inactive).

Regarding `CC(=O)c1ccc(OCC(O)CN2CCN(S(=O)(=O)c3cccc(Br)c3)CC2)cc1` (centres undefined), the activation is 0.785% (inactive).

Regarding `CC(C)(C)N(Cc1ccccc1)C(=O)c1ccncc1`, the activation was -0.455% (inactive).

Take `CCOc1cccc2c1N[C@@H](c1ccc(C(=O)O)cc1)[C@H]1CC=C[C@@H]21`: the activation is 7.61% (inactive).

Regarding `O=C(CCc1ccccc1)Nc1nn[nH]n1`, the activation was 3.14% (inactive).

`COCCn1cnc2c1c(=O)n(CC(=O)NN)c(=O)n2Cc1ccccc1`: the activation was 1.04% (inactive).

Consider `Cc1cc(C)nc(NC(=O)Nc2ccccc2C(F)(F)F)n1`, for which the activation is 7.87% (inactive).

Take `CCOC(=O)c1ccc(NC(=O)C2CC(=O)N(c3ccc(C(C)C)cc3)C2)cc1` (centres undefined): the activation was 0.0656% (inactive).

As for `CCOC(=O)c1ccc(N2C(=O)c3n[nH]c(C)c3C2c2ccc(O)c(OC)c2)cc1` (centres undefined), the activation was 0.253% (inactive).

Consider `COc1cccc(NC(=O)C2CCN(c3cc(C)nc4c(-c5ccc(Cl)cc5)c(C)nn34)CC2)c1`, for which the activation is 0.702% (inactive).

Regarding `COc1cccc(C(=O)Nc2ccc(-c3cc(C(F)(F)F)nn3-c3ccccc3)cc2)c1`, the activation was 2.16% (inactive).

In the case of `Cc1ccc2ccc3c(c2n1)NS(=O)(=O)c1ccccc1-3`, the activation is -0.466% (inactive).

On to `COc1ccc(C(CCNCc2ccccc2F)c2ccc(F)cc2)cc1` (centres undefined), for which the activation is 41.1% (active).

For the compound `Cc1ccc(-c2nn(CCC(=O)Nc3ccc(OC(F)(F)F)cc3)c(=O)c3ccccc23)cc1`, the activation is 1.41% (inactive).

In the case of `CCOc1ccccc1CNCc1c(C(=O)O)c(C)n(Cc2ccc(C)cc2)c1C`, the activation is 3.68% (inactive).

Turning to `O=[S+]([O-])(c1ccc2c(c1)OCCO2)N1CCN([S+](=O)([O-])c2c(Cl)cc(Cl)cc2Br)CC1`, the activation is 0.0145% (inactive).

Consider `O=C(CSc1nc2ccccc2nc1Cc1ccccc1)N1CCCCC1`, for which the activation is 4.62% (inactive).

Turning to `COc1cc(OC)c(-n2cc(-c3ccc(Cl)cc3)[nH]c2=O)cc1Cl`, the activation is 87.1% (active).

For `CCCCCCCCCCOC(=O)C[N+](C)(C)CC1CCCCC1O` (centres undefined), the activation is 31.1% (active).

Consider `Cc1ccc(N2CC(NC(=O)Cc3cccs3)CC2=O)cc1` (centres undefined), for which the activation was -0.478% (inactive).

Turning to `COc1ccc(Nc2cc(C(=O)NCCCN(C)c3ccccc3)c3ccccc3n2)c(OC)c1`, the activation is 1.01% (inactive).

Take `COc1cc(C(=O)NCc2ccc(-n3cccc3)cc2)cc(OC)c1OC`: the activation is 4.24% (inactive).

For `O=C(NCCc1ccc(Cl)cc1)c1ccc2c(c1)N(Cc1ccc(F)cc1)C(=O)CS2`, the activation was -1.03% (inactive).

On to `COc1ccc(-c2nc3sc(CCNC(=O)C(C)(C)C)c(C)n3n2)cc1`, for which the activation is 3.98% (inactive).

Regarding `Cc1cc(C(F)(F)F)c(C#N)c(SCC(=O)NC2CC2)n1`, the activation is 2.38% (inactive).

Consider `CSCCC(NC(=O)COc1ccccc1)C(=O)OCCOc1ccc(F)cc1` (centres undefined), for which the activation is 2.91% (inactive).

`CCOC(=O)C1CCN(C(=O)C2CCN(S(=O)(=O)c3c(C)noc3C)CC2)CC1`: the activation is -2.99% (inactive).

Consider `CCN(CC)c1ccc2cc(C(N)=O)/c(=N\NC(=O)c3ccncc3)oc2c1`, for which the activation is 68.8% (active).

With `CCc1nc2cccnc2n1-c1ccc(CC(=O)Nc2c(C)cccc2C)cc1`, the activation was 1.78% (inactive).

As for `Fc1cccc(Cl)c1COc1ccc(-c2nnco2)cc1`, the activation is 4.97% (inactive).

`Cc1ccc(C(=O)NC2CCN(C#N)CC2)cc1`: the activation was -0.099% (inactive).

Regarding `CCOc1ccc(NC(=O)c2c(NC(=O)Cc3ccccc3)sc3c2CCC(C)C3)cc1` (centres undefined), the activation was -0.648% (inactive).

`CCOC(=O)c1c(NC(C)=O)c2c3c(sc2n1Cc1c(C)cc(C)cc1C)CCCC3`: the activation was 1.79% (inactive).

Consider `CCc1nn(CC(=O)N2CCN(c3cccc(C(F)(F)F)c3)CC2)c(=O)c2cc3occc3n12`, for which the activation was -1.81% (inactive).

Take `COc1ccccc1CNS(=O)(=O)c1ccc2c(c1)NC(=O)CS2`: the activation is 4.9% (inactive).

On to `CSc1ccc(CCNC(=O)c2ccc3c(c2)nc2n3CCOC2)cc1`, for which the activation was 0.926% (inactive).

Regarding `CCOc1ccc(Br)cc1CSC(=N)N`, the activation is 21.9% (inactive).

As to `COc1ccc2cc(-c3nc(Cl)c4c5c(sc4n3)CC(C)CC5)c(=O)oc2c1` (centres undefined), the activation was 8.22% (inactive).

As for `CC1CN(C(=O)CN2C(=O)NC(C)(c3ccccc3)C2=O)CC(C)O1` (centres undefined), the activation was 0.601% (inactive).

For `CC1CN(C(=S)Nc2ccc(Br)cc2Cl)CC(C)O1` (centres undefined), the activation was -0.955% (inactive).

Take `COc1ccc(NC(=O)CSC2=Nc3ccccc3C3=NC(CC(=O)NCc4ccccc4OC)C(=O)N23)cc1Cl` (centres undefined): the activation is 4.46% (inactive).

Consider `COc1cc(C(=S)NCc2ccccc2)cc(Br)c1O`, for which the activation is 1.7% (inactive).

With `Cc1ccc(Cl)cc1NC(=O)CSc1nc2ccccc2nc1Cc1ccccc1`, the activation is 3.58% (inactive).

In the case of `Cc1ccc(NC(=O)NC(C)c2c(-n3cccc3)sc(C)c2C)c(C)c1` (centres undefined), the activation is -1.09% (inactive).

Turning to `CCOc1cccc(C(=O)Nc2nnc(S(=O)(=O)N(C)c3ccc(C)cc3)s2)c1`, the activation was -0.514% (inactive).

On to `COCCNc1ncnc2c1c(-c1ccccc1)cn2-c1ccc(C)c(Cl)c1`, for which the activation was 2.02% (inactive).

Turning to `O=C(Nc1ccccc1)N1CCN(C2c3ccccc3-c3ccccc32)CC1`, the activation is 35.4% (active).

For the compound `CCCCCCCCCCOC(=O)Cn1c(COc2cccc(OC)c2)[n+](C)c2ccccc21`, the activation was 116% (active).

With `COc1ccc(CC(=O)Nc2nnc3n2CCS3)cc1OC`, the activation is 1.78% (inactive).

As for `O=C(NCC(c1ccc2c(c1)OCO2)N1CCN(c2ccccc2)CC1)C(=O)Nc1ccccc1F` (centres undefined), the activation is 1.27% (inactive).

For the compound `COc1ccccc1Cc1nc2ccccc2nc1SCC(=O)N1CCCc2ccccc21`, the activation was 0.349% (inactive).

As for `COc1ccccc1Cn1c(CO)nc2ccccc21`, the activation was 2.48% (inactive).

`Cc1cc(C(=O)NNC(=S)Nc2ccccc2C)cs1`: the activation was 2.41% (inactive).

Turning to `CCOC(=O)c1ccc(NC(=O)CSc2nc3c([nH]c4ccccc43)c(=O)n2C)cc1`, the activation is 0.658% (inactive).

For `CN(C)CCCN(C(=O)c1ccc(S(=O)(=O)N2CCCCCC2)cc1)c1nc2ccc(Br)cc2s1`, the activation is 42.8% (active).

In the case of `O=C(NC1CC1)C1=C[C@H](c2c[nH]c3ccccc23)C[C@H](OCc2ccc(CO)cc2)O1`, the activation was 7.93% (inactive).

In the case of `CCn1c(=O)cc(OCC(=O)Nc2cc(Cl)c(OC)cc2OC)c2ccccc21`, the activation is 0.964% (inactive).

With `Cc1c(Cl)cccc1NC(=O)C1CCCN(C(=O)c2cnn(-c3ccccc3)c2-n2cccc2)C1` (centres undefined), the activation is 4.43% (inactive).

For `Cc1ccc(-n2c(SCC(=O)Nc3cccc(F)c3)nc3c(oc4ccccc43)c2=O)cc1C`, the activation was 4.64% (inactive).

As for `Cn1nnc(NC(=S)NC(=O)c2ccccc2)n1`, the activation was 4.22% (inactive).

Take `O=C(Nc1ccc(F)cc1F)c1cnn(-c2ccc(F)cc2)c1-n1cccc1`: the activation is 2.54% (inactive).

Regarding `Oc1ccccc1-c1nc(/C=C/c2ccc(F)cc2)no1`, the activation is 5.78% (inactive).

For `COc1ccc(-n2ccnc(NCCc3ccc(Cl)cc3)c2=O)cc1OC`, the activation was 1.51% (inactive).

Regarding `Cc1ccc2c(=O)cc(C(=O)Nc3sc4c(c3C(=O)NCc3cccnc3)CCCC4)oc2c1`, the activation is 1.62% (inactive).

For `O=S(=O)(NC1CCCCC1)c1ccc(F)c2ccccc12`, the activation is 102% (active).

In the case of `Cc1ccc(CNC(=O)c2cccc3c2C(=O)c2ccc(N4CCC(C)CC4)cc2S3(=O)=O)cc1`, the activation was 179% (active).

On to `COc1ccc(Cn2ccc3nc(C)c(C(=O)Nc4ccc(C)c(F)c4)cc3c2=O)cc1`, for which the activation is 2.43% (inactive).

As for `O=C(CCCN=C1NS(=O)(=O)c2ccccc21)OCC(=O)c1ccc(F)c(F)c1`, the activation is 68.2% (active).

For `O=S(=O)(c1ccc(Cl)cc1)c1nnn2c1nc(NC1CCCC1)c1sccc12`, the activation is -0.225% (inactive).

With `COc1cc(C(=O)NCc2ccncc2)cc(Br)c1OCc1ccccc1`, the activation is 62.9% (active).

In the case of `CC1(C(=O)NCCc2c[nH]c3ccccc23)C=CC2(CCCCC2)N1C(=O)c1ccccc1` (centres undefined), the activation is -1.33% (inactive).

For `CCOCCCNC(=O)c1ccc2nc(CCc3ccccc3)oc2c1`, the activation is 0.808% (inactive).

Regarding `Cc1ccc(O)c(NC(=S)NC(=O)COc2ccc(Br)cc2)c1`, the activation was 54.2% (active).

Regarding `COc1cccc(NS(=O)(=O)c2ccc3[nH]cc(C(=O)NCCCOC(C)C)c(=O)c3c2)c1`, the activation is 122% (active).

With `CCCCNC(=O)c1c[nH]c2ccc(S(=O)(=O)Nc3ccc(OCC)cc3)cc2c1=O`, the activation was 5.78% (inactive).

For `CSC1=NCCN1C(=O)Cc1cccc2ccccc12`, the activation is 1.65% (inactive).

In the case of `COc1cc(NC(=O)c2ccccc2NS(=O)(=O)c2ccc(Cl)s2)cc(OC)c1`, the activation is 32.7% (active).

On to `CC(=O)c1ccc(NC(=O)c2nc(-c3ccc(C)cc3)n3c2CCCCC3)cc1`, for which the activation is 2.3% (inactive).

For `O=S(=O)(NCC(c1ccco1)N1CCOCC1)c1cc(F)ccc1F` (centres undefined), the activation is -2.87% (inactive).

For the compound `COc1ccccc1CNC(=O)CCn1c(=O)c2ccccc2n(CC(=O)Nc2ccc(Br)cc2F)c1=O`, the activation is 0.0005% (inactive).

As for `Cc1cccc(NC(=O)c2cccc(C(=O)Nc3cccc(C)c3C)n2)c1C`, the activation is 2.25% (inactive).

As for `O=C(CSc1ncc(CO)n1Cc1ccc(Cl)cc1)NCc1ccc(F)cc1`, the activation is -0.41% (inactive).

`O=C(c1ccc(Cl)cc1)n1cnc2ccccc21`: the activation was 1.83% (inactive).

For the compound `CCc1cccc(NC(=O)c2cc(-c3ccccc3)n[nH]2)c1`, the activation was 12.3% (inactive).

Regarding `CCN1CCN(c2ncc3c(n2)CC(c2ccccc2O)CC3=O)CC1` (centres undefined), the activation was 9.15% (inactive).

On to `CCOc1ccc(CNC(=O)c2ccc(CS(=O)c3ccccc3)o2)cc1` (centres undefined), for which the activation was 0.22% (inactive).

Take `COC(=O)c1cc(S(=O)(=O)NCC2CCN(Cc3ccc(Cl)cc3)CC2)cn1C`: the activation was 35.7% (active).

For the compound `c1ccc(COc2ccccc2CNCc2cccnc2)cc1`, the activation is 34.6% (active).

Turning to `COc1ccc(CN2CCC(n3nccc3NC(=O)CCCc3ccccc3)CC2)cc1C`, the activation was 37.7% (active).
